The text below walks through data of PubChem BioAssay AID651871 (Sanford-Burnham Center for Chemical Genomics, 2012).

“And” between values parts separate entries of the source, which are not always exact repeats. Equal entries are not always repeated.

The test has as its system HL-1. As to the kind of experiment: cardiomyocyte survival under oxidative or metabolic stress – cell-based, panel, H9c2 and HL-1, ATP luminescence, set 2, SAR follow-up (AID 651871).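 Note: cells exposed to stressor for 2 h before ATP readout; reference of the scale not given here.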 Particulars: H9c2/HL-1 cardiomyocytes, 2-deoxyglucose stress, with 2-deoxyglucose, run 5, at 79 µM (top of the series).
Take `COc1ccc2c(c1OC)C(=O)N1c3ccccc3C(=O)N(Cc3cccc(Cl)c3Cl)C21` (stereo not drawn): the activity (protection/inhibition) is 43.8% and -9.92%.
Regarding `COc1ccc2nc(-c3cc(OC)c(OC)c(OC)c3)cc(C(=O)NCC(=O)Nc3ccc(C(C)=O)cc3)c2c1`, the activity (protection/inhibition) worked out at 55.8%.
With `CCOC(=O)c1cccc(NC(=O)CNC(=O)c2cc(-c3cc(OC)c(OC)c(OC)c3)nc3ccccc23)c1` the figure was 51.1%.
